Data published in ChEMBL document CHEMBL4513216, “Probing the Open Global Health Chemical Diversity Library for Multistage-Active Starting Points for Next-Generation Antimalarials” (ACS Infect Dis, 2020).
Out of some 69,000 compounds screened, about 8,600 (12%) showed an effect of 50% or more. Shown is part of a subset that was picked to be rich in strong results.

System: Plasmodium berghei
Experiment: Screen against P. berghei liver stage (PbLuc), transformed with Luciferase, at 10uM
Assay type: functional, HepG2
Settings: tested at 10 uM

SMILES	INHIBITION
CCN1CCO[C@]2(CCC[C@H]2COCc2csc(C)n2)C1	52.9%
COc1cc(N2CCC(c3nccn3Cc3ccccn3)CC2)ncn1	8.97%
Cc1oc(-c2ccsc2)nc1CN1CCCC(c2ccnn2C)C1 (stereo not given)	66.3%
Cc1ccoc1C(=O)N1CC[C@@H]2CN(C3CCOCC3)CCO[C@@H]2C1	4.98%
CCC(CNC(=O)c1ccc(C(N)=O)cc1)Oc1cccc(F)c1 (stereo not given)	33.2%
CC(=O)N1CCCC1c1cc(Nc2nnc(C)s2)nc(C)n1 (stereo not given)	26.8%
O=C(CN1CC(c2nc(Cc3ccccc3)no2)C1)NCC1CCCO1 (stereo not given)	2.55%
Cn1cc(N2C[C@@H]3CN(Cc4ccoc4)C[C@@H]3C2=O)cn1	-75%
COCCN1CCC2(CC1)CC(NC(=O)C1CC1)c1ccccc1O2 (stereo not given)	16.1%
O=C(Cc1ccc2c(c1)CCC2)NCCNc1cnccn1	8.64%
CS(=O)(=O)CCCSCc1cc(F)cc(Br)c1	31.2%
Cc1nc(C(=O)N2CCCC2c2noc(C3CC3)n2)c[nH]1 (stereo not given)	31.8%
Cc1cnc(C)c(N2CCC(C(=O)O)(n3ccc(C(C)(C)C)n3)CC2)n1	3.84%
Nc1cc2c(nn1)CCN(C(=O)c1cccc3c1OCCO3)C2	44.2%
CCC1CN(CC(=O)NCCN2CCCCCC2)c2ccccc2S1 (stereo not given)	0.87%
COc1ccccc1C1(NCc2c(C)nc3c(C)cccn23)CCCC1	49%
O=C(NCCNc1ncccn1)C1CCN(C(=O)c2ccoc2)CC1	-2.53%
O=C(c1cccc(OCc2cscn2)c1)N1CCOCC1	45.75%
CN1CCN(S(=O)(=O)c2ccccc2)Cc2cccnc21	14.9%
O=C(O)C1(n2cccn2)CCN(Cc2nc(-c3ccccc3)no2)CC1	35.9%
COc1cccc(CN2CCCC3(CCN(C(=O)[C@H]4CCCO4)C3)C2)c1 (stereo not given in full)	13.2%
Cn1ccnc1N1CCN(C(=O)Cc2ccccc2)CC1	34.2%
CC(C)CC(=O)N1CC(=O)c2sc(Nc3ccc(F)cc3)nc2C1	51.5%
COc1c(C2CCCN2C(=O)c2ccc(C(N)=O)s2)c(C)nn1C (stereo not given)	2.93%
CCN1CC2(CC1=O)CN(Cc1cnn(C)c1)CCN(C(=O)C(C)C)C2 (stereo not given)	9.54%
CCO[C@H]1CO[C@@]2(CCCN(Cc3nc(C)cs3)C2)C1	11.8%
Cc1cc(NC2CCc3nc(C)nn3C2)n2ncnc2n1 (stereo not given)	-12.5%

SMILES	INHIBITION
Cc1cc(C)n(C2CN(CCc3ccccn3)C2)n1	28.2%
O=C(COC1CCCCC1)N1CCCC(n2ccnc2)C1 (stereo not given)	-29.8%
O=C(NCc1ccco1)[C@@H]1CCO[C@@H]2CCN(CC3CC3)C[C@@H]21	67.2%
CC(=O)N1CCO[C@@H]2CN(C(=O)c3cc(C)oc3C)CC[C@@H]2C1	26.2%
COc1cc(C(=O)NS(=O)(=O)c2ccc(C#N)cc2)ccc1C	15.5%
COC(=O)CNC(=O)Cn1ccc2ccc(F)cc21	13.9%
O=C(c1ccoc1)N1CCCn2cnc(COCC3CC3)c2C1	39.2%
COCCCNC(=O)c1cc(-c2cnc(N(C)C)nc2)cn1CC1CC1	-22.1%
CC(C)CNC(=O)CNc1c(NCc2ccccn2)c(=O)c1=O	-8.8%
CNCC(=O)N1CCCC(c2cccc(Nc3nc(C)cc(C)n3)n2)C1 (stereo not given)	33%
CC(O)c1cn(C2CCN(C(=O)C3(C)CCCCC3)CC2)nn1 (stereo not given)	10.3%
Cc1nn(CCC#N)c(C)c1CCC(=O)N(C)Cc1ccc(F)cc1F	78.3%
COCc1ccccc1NC(=O)CCNC(=O)c1ccoc1	-77.9%
Cc1cc(C)n(C2CCCN(C(=O)CCOc3cccc(F)c3)C2)n1 (stereo not given)	-25.9%
Cc1ncc(CN(C)Cc2nc3cc(Cl)ccc3n2C)s1	74%
Cc1cc(C(=O)NCc2ccccn2)no1	-1.88%
Cc1ccc2c(n1)N(Cc1cccnc1)CCN(Cc1cnn(C)c1)C2	30.5%
Cc1n[nH]c(C2CN(C(=O)CCc3cscn3)CCO2)n1 (stereo not given)	40.75%
CCN(CCSc1ccccc1)C(=O)c1cn(C2CCC(N)CC2)nn1 (stereo not given)	-56.6%
COc1ccc(N2CCN(C(=O)NC(C)c3nncn3C)CC2)cc1 (stereo not given)	19.4%
CN(Cc1ccc2c(c1)OCCO2)Cc1nnnn1-c1ccccc1	51.2%
CC(C)Nc1ccc2nc(C3CCN(C(C)C)CC3)nn2c1	-7.35%
Cc1cccc(C(=O)NCc2ccc(CS(N)(=O)=O)cc2)n1	-33.9%
CC(NC(=O)NCCC1=CCCCC1)c1nncn1C (stereo not given)	15.7%
COc1cccc(S(=O)(=O)N2CCCc3c(OC)nn(C)c3C2)c1	18.5%
CCN1Cc2nccn2CC(COCc2csc(C)n2)C1 (stereo not given)	8.66%
O=C(N[C@@H]1CCC[C@@H](n2ccnc2)[C@@H]1O)c1ccc2c(c1)CCCC2	38.2%

SMILES	INHIBITION
O=c1oc(-c2ccc(F)cc2)nn1CN1CCN(CC2CC2)CC1	30.6%
O=C(Cn1cccn1)NCC1CCCN(Cc2ccccc2)C1 (stereo not given)	13.7%
CCS(=O)(=O)N1Cc2nccn2CC(Cn2cccn2)C1 (stereo not given)	37.5%
CC(NC(=O)C1CCCC1)c1nncn1C(C)C (stereo not given)	52.2%
CCCc1noc(CCC(=O)Nc2cc(C(F)(F)F)c[nH]c2=O)n1	52.2%
CN(C)C[C@@H]1CN(C2CCN(c3ccccc3Cl)CC2)C[C@@H]1CO	22.3%
CN(Cc1ccccn1)C(CO)c1cccc(Br)c1 (stereo not given)	88%
Cc1nc(CNC(=O)NCC(O)c2ccccc2)cs1 (stereo not given)	11.2%
CSCc1noc(CNC2CCCC(C)(C)C2)n1 (stereo not given)	16.9%
CCNC(=O)CNC(=O)Nc1c(F)cc(F)cc1-c1ccccc1	7.77%
CCOc1ccc2nc(CN3CCC(CNC(C)=O)C3)ccc2c1 (stereo not given)	51.5%
c1csc(CN2CCO[C@@H]3CN(C4CCOCC4)C[C@@H]3C2)c1	64.4%
COC(=O)[C@H]1C[C@@H](O)CCN1S(=O)(=O)c1cc(C)c(Cl)cc1C	60.2%
O=C(CSc1ccccc1F)NS(=O)(=O)c1ccc2c(c1)OCCO2	40.9%
CC(NC(=O)N1CCNC(=O)CC1)c1c(F)cccc1Cl (stereo not given)	-36.75%
COCCNc1nc2c(c(NCCc3cccs3)n1)CCNCC2	28%
COc1ccc(C2CC(=O)Nc3c2cnn3C2CCCC2)cc1 (stereo not given)	-9.67%
CCn1c(NCc2ccccc2)nc2c(C)nn(C)c2c1=O	33.3%
COCCNCc1ccc(OCC(=O)NC(C)(C)C)cc1	51.6%
Cc1nc(NCCN2CCCC2=O)cc(C2CN(C(C)C)CCO2)n1 (stereo not given)	25%
Cc1ccccc1CN(C)CC(O)COCc1ccccc1Cl (stereo not given)	60%
CC(C)[C@H](C)NC1CCN(c2ccc(-c3cscn3)cc2)CC1	81.4%
Cc1ocnc1C(=O)N1CCCN(Cc2cscn2)CC1	35.3%
O=C(O)[C@@H]1CN(C(=O)c2ccc(F)c(F)c2)C[C@H]1c1cccc(F)c1	65.7%
CO[C@@]1(C)C[C@@H](O)C12CCN(C(=O)C1(c3ccccc3F)CC1)CC2	32.5%
O=C(NCCc1ccccn1)c1n[nH]c2c1CCC2	-15.9%
COc1ccc(NC(=O)NCCCn2nc3ccccn3c2=O)cc1	16.8%

SMILES	INHIBITION
Cn1nccc1C(=O)N1Cc2ccccc2OC2(CCOCC2)C1	29.2%
CCC(=O)N1CCC2(CCN(Cc3cccc(F)c3)CC2)CC1	-6.97%
CC(C)CCN(C(=O)CCn1cc(S(N)(=O)=O)cn1)C1CC1	11.4%
O=C(O)c1cc(-c2ccc3c(c2)OCO3)cc(S(=O)(=O)NC2CC2)c1	8.74%
CCOC(=O)N1CC2(CCNCC2)c2cc(Cl)ccc21	21.1%
CCN1CCC(CNC(=O)c2cc(Cl)c[nH]2)CC1	7.39%
Cc1ccc2c(n1)N(CCn1cccn1)CCN(C(=O)NC(C)C)C2	-32%
c1cnc(N2CCC3(CCN(Cc4ccncc4)CC3)CC2)nc1	21.6%
Cc1nnc(NC(=O)NC2CCCc3c2cnn3CCO)s1 (stereo not given)	38%
CC(=O)Nc1ncc(S(=O)(=O)N2CCCC(C)C2)s1 (stereo not given)	40.2%
Cc1ccccc1CC(=O)N(C)C1CCN(c2ccccn2)CC1	42.9%
Cc1cccc(CN2CCC(n3cc(CCO)nn3)CC2)c1C	53.3%
O=C(Cn1ccc2ccc(F)cc21)NC[C@@H]1CCCN2CCCC[C@H]12	58.3%
CC(=O)NCCNc1nccc(CCC(F)(F)F)n1	-41.8%
COc1c(C)cnc(CN2CCC(N(C)C(=O)C(C)OC)CC2)c1C (stereo not given)	-29.8%
O=C1NC2(CCN(Cc3nccs3)CC2)CC1c1ccncc1 (stereo not given)	48.9%
Cc1cc(CN[C@H](C(N)=O)[C@@H](C)O)c(C)s1	38.7%
Cc1cnc(CNC(=O)C2CCOc3ccccc3C2)cn1 (stereo not given)	-3.83%
CCn1ncc2[nH]c(-c3cc(OC)c(OC)cc3OC)nc21	26.5%
c1nc2c(c(-c3ccsc3)n1)CCN(Cc1ccoc1)CC2	20.1%
Cc1cc(C)n2ncc(CN3CCC(Cn4cc(CO)nn4)CC3)c2n1	20.1%
CCN1CC(COC(=O)c2cc(C)nn2CC)CC1=O (stereo not given)	50.4%
CS(=O)(=O)c1ccc(NC(=O)NCCC2=CCCCC2)cc1	-165%
CCn1nc(CC(C)C)cc1C(=O)NCc1c(C)cc(C)nc1OC	47.3%
